From the supplement of paper PMC11732987, “Enantioselective OTUD7B fragment discovery through chemoproteomics screening and high-throughput optimisation” (Communications Chemistry, 2025)

Assays:
Assay in all cases: log2 ratio of Biotin-Ahx-Ub-VS probe labelling (fragment/DMSO); higher = less target engagement (more negative = stronger competition), active = hit call of the paper (q ≤ 0.05, log2 ratio ≤ -1)
Conditions in all cases: compound concentration: 200 uM; treatment time: 3 h
[1] = target: T1, USP42 (UniProt Q9H9J4)
T1 sequence (whole entry): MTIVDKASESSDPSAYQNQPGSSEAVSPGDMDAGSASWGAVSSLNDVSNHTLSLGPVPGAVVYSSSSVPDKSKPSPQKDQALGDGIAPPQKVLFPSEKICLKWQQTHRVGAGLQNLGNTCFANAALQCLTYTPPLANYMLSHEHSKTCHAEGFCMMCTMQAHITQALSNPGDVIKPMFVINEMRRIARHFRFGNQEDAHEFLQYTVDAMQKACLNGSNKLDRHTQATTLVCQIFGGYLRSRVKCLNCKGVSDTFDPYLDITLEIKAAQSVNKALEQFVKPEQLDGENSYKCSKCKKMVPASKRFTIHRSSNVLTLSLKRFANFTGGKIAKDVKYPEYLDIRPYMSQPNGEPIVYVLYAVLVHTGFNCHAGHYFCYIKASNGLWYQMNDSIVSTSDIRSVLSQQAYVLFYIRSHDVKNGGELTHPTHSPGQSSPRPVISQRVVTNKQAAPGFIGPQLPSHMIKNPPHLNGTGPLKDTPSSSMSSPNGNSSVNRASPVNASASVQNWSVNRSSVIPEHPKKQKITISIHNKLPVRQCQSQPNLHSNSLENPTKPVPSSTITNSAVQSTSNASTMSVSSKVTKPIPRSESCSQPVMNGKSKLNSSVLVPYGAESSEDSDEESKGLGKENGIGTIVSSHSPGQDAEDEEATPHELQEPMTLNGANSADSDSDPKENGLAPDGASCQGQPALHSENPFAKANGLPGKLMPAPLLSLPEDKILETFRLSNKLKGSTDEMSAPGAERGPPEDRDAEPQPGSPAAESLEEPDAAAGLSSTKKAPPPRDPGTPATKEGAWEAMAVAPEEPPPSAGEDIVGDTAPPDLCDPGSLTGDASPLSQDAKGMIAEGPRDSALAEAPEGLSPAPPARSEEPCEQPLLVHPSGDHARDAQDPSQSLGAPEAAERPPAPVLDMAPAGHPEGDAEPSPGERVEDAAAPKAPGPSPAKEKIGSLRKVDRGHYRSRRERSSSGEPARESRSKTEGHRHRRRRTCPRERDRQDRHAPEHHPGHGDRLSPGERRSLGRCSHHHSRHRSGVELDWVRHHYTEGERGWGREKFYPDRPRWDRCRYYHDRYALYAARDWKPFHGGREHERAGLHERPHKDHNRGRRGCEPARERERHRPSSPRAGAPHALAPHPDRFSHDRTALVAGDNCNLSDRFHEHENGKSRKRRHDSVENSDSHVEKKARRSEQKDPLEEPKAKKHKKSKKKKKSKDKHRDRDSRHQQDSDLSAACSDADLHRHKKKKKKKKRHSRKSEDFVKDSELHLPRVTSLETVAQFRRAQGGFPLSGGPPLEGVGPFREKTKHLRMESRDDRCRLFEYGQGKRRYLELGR
In short: (§1)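 The table lists average log2 ratios of fragment over vehicle, from an unpaired t-test on global-median-normalised Spectronaut label-free quantities. Proteins with ≥2 unique peptides were used. Samples were HEK293T lysate (495 µg) treated in triplicate with fragment at 200 µM or vehicle for 3 h, then with Biotin-Ahx-Ub-VS (0.5 µM final) for 1 h, with labelled DUBs NeutrAvidin-enriched and run by diaPASEF LC-MS/MS.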

[2] = target: USP46 (UniProt P62068)
In short: as §1

[3] = target: T2, USP47 (UniProt Q96K76)
T2 sequence (whole entry): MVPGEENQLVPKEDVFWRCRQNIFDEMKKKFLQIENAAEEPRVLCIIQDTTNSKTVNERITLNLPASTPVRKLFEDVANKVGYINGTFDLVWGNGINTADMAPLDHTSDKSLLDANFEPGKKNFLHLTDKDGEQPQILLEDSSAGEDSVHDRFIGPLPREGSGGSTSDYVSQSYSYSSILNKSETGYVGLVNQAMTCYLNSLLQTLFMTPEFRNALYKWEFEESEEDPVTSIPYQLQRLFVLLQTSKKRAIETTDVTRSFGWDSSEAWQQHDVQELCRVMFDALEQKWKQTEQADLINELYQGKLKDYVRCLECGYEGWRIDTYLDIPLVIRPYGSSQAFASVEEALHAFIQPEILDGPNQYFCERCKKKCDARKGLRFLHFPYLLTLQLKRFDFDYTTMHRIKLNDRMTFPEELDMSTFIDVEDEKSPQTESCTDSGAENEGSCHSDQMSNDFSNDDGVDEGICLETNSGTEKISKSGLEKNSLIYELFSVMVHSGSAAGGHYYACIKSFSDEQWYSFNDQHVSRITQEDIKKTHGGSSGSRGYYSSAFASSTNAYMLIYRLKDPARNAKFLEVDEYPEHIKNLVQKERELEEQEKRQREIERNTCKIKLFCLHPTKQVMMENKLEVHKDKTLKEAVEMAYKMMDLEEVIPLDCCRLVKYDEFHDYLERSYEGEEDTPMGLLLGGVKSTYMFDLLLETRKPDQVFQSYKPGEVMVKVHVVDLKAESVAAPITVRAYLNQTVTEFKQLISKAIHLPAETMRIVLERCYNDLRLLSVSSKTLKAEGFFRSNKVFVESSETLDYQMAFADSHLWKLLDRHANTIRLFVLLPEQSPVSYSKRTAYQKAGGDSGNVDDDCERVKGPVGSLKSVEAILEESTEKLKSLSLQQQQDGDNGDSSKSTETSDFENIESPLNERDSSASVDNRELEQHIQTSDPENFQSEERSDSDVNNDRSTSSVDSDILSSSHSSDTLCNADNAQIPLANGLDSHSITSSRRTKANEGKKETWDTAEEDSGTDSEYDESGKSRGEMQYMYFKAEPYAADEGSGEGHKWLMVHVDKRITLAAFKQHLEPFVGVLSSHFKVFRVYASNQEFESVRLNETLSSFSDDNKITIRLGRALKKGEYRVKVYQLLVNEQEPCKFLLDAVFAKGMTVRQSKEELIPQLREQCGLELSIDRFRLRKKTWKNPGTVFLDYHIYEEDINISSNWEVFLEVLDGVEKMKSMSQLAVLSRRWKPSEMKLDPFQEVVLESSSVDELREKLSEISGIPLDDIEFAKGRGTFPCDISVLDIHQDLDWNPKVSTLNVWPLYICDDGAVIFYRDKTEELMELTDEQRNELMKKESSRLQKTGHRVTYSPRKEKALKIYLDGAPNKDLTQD
In short: as §1

[4] = target: T3, USP48 (UniProt Q86UV5)
T3 sequence (whole entry): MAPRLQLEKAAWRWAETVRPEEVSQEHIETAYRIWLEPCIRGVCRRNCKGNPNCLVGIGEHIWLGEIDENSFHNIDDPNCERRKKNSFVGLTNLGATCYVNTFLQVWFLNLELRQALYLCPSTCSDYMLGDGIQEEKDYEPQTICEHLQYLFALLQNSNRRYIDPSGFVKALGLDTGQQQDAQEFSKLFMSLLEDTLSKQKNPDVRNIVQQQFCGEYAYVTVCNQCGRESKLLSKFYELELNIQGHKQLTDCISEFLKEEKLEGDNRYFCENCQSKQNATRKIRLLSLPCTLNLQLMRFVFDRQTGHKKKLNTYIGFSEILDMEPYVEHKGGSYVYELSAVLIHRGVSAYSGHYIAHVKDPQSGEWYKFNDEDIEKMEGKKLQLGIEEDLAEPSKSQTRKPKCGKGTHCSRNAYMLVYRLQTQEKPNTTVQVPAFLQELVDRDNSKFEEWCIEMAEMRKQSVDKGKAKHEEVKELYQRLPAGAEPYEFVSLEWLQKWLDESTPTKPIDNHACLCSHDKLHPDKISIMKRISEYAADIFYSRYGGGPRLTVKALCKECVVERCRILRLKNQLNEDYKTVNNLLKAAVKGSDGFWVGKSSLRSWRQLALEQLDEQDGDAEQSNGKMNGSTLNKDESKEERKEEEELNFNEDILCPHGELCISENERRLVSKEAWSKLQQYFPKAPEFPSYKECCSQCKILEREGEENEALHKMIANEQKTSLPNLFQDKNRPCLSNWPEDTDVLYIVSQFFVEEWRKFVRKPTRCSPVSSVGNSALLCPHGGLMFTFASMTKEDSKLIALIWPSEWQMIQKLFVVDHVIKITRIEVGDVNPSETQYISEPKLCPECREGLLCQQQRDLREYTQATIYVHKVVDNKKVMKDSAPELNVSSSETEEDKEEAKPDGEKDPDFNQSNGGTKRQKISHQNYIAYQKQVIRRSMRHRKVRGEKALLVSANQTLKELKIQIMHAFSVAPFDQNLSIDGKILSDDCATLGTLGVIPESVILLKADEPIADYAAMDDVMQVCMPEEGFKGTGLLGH
In short: as §1

[5] = target: T4, USP5 (UniProt P45974)
T4 sequence (whole entry): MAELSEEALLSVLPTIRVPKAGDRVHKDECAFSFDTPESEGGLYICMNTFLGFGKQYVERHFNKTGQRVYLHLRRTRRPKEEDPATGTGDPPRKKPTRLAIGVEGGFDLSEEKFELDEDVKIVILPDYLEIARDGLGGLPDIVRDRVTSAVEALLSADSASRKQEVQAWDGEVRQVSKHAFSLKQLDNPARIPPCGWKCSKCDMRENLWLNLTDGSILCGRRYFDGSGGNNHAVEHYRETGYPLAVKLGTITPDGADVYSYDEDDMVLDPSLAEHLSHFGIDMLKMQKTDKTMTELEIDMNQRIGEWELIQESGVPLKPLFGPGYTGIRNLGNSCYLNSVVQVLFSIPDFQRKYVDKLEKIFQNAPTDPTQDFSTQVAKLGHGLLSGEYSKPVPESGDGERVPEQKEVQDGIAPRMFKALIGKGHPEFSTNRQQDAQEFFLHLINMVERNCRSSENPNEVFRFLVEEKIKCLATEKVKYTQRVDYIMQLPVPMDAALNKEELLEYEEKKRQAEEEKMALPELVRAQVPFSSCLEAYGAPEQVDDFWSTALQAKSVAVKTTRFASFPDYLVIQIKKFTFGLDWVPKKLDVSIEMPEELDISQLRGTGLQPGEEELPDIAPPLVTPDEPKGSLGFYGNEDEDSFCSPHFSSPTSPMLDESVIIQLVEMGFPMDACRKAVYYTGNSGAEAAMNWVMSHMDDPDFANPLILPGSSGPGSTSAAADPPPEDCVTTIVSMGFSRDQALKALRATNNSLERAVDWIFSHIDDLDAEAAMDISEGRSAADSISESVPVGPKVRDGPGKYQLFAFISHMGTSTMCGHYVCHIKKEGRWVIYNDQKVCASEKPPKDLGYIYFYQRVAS
In short: as §1

[6] = target: USP54 (UniProt Q70EL1)
In short: as §1

[7] = target: USP7 (UniProt Q93009)
In short: as §1

[8] = target: T5, USP8 (UniProt P40818)
T5 sequence (whole entry): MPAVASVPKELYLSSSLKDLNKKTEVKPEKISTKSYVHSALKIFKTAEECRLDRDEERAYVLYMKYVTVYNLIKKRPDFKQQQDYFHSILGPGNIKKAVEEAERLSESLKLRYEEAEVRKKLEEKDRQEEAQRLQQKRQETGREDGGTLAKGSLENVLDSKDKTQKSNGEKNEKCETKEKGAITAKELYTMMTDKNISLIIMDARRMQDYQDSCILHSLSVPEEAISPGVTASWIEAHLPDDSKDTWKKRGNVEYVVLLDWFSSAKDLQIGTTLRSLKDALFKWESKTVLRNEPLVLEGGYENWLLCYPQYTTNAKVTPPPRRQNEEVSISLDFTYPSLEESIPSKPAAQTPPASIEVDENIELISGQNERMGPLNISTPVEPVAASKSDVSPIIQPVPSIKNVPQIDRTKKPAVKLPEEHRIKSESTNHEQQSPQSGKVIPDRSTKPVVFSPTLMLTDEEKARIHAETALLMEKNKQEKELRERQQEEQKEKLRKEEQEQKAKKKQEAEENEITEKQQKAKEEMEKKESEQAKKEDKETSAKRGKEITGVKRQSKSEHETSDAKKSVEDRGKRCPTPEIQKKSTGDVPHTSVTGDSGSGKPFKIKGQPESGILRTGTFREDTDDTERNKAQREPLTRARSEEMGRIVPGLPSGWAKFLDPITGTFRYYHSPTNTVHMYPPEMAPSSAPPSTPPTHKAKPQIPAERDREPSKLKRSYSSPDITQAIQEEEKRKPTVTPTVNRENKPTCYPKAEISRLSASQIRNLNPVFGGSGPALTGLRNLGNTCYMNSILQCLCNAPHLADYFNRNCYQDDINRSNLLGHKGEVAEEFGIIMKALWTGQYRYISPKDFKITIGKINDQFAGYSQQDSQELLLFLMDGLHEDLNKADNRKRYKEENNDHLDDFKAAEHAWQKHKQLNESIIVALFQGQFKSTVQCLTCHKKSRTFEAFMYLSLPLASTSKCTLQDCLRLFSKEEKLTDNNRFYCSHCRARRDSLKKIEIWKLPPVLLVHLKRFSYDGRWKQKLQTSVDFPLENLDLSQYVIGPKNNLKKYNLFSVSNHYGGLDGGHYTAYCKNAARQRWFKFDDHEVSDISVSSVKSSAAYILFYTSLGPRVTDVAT
In short: as §1

[9] = target: USP9X (UniProt Q93008)
In short: as §1

[10] = target: UniProt O00487
In short: as §1

Measured: log2 ratio of Biotin-Ahx-Ub-VS probe labelling

Sequence of USP54 (Q70EL1 whole entry): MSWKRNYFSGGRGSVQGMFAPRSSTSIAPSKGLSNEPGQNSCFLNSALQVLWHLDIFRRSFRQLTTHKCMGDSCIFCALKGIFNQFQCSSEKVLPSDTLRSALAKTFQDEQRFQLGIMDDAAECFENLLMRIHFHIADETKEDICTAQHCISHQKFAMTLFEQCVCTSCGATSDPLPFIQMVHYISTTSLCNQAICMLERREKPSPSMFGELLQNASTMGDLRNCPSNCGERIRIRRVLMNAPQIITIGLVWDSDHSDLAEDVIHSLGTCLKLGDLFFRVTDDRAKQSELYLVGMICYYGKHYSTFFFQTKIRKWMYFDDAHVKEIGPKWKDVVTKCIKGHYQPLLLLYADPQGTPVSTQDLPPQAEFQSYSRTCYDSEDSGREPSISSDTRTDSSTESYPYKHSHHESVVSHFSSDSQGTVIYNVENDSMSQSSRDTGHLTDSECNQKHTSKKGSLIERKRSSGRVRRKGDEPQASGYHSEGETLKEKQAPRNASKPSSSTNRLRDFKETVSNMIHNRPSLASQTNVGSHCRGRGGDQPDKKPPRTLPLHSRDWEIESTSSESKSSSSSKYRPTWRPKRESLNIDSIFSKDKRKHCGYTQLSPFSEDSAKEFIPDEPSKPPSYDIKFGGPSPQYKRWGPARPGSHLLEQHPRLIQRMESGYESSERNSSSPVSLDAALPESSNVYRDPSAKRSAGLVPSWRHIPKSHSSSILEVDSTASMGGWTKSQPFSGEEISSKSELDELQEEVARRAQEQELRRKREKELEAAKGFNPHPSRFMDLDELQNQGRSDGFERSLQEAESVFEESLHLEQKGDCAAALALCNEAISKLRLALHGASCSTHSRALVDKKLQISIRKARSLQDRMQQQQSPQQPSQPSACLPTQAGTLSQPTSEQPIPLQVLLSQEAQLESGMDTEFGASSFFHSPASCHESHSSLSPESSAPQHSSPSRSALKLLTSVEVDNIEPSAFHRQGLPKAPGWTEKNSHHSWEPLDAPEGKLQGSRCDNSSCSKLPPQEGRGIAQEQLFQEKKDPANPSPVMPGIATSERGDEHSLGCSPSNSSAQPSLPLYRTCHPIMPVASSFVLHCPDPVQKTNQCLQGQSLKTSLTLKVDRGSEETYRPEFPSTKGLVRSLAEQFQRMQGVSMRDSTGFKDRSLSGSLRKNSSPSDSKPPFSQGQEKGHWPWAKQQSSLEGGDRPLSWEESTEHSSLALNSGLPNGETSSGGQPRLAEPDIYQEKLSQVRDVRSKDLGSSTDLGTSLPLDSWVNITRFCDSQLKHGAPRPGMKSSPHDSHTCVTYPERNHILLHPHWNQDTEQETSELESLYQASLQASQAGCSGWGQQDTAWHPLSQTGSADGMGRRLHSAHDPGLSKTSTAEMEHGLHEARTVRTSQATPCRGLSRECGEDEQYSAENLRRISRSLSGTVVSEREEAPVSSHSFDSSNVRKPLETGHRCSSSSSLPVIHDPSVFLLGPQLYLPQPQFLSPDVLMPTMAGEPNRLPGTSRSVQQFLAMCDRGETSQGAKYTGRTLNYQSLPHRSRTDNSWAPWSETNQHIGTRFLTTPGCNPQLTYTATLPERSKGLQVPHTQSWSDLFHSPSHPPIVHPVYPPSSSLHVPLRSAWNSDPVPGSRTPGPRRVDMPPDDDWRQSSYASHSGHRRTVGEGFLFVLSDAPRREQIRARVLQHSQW
Sequence of UniProt O00487 (O00487 whole entry): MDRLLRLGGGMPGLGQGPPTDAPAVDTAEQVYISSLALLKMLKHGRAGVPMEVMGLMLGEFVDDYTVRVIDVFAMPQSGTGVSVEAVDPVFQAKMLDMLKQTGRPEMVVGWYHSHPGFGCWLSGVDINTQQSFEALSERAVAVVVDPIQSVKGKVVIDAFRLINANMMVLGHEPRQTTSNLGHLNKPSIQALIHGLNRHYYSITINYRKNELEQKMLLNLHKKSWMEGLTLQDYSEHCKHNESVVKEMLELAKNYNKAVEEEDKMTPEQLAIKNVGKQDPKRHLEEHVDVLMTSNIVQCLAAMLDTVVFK
Sequence of USP9X (Q93008 whole entry): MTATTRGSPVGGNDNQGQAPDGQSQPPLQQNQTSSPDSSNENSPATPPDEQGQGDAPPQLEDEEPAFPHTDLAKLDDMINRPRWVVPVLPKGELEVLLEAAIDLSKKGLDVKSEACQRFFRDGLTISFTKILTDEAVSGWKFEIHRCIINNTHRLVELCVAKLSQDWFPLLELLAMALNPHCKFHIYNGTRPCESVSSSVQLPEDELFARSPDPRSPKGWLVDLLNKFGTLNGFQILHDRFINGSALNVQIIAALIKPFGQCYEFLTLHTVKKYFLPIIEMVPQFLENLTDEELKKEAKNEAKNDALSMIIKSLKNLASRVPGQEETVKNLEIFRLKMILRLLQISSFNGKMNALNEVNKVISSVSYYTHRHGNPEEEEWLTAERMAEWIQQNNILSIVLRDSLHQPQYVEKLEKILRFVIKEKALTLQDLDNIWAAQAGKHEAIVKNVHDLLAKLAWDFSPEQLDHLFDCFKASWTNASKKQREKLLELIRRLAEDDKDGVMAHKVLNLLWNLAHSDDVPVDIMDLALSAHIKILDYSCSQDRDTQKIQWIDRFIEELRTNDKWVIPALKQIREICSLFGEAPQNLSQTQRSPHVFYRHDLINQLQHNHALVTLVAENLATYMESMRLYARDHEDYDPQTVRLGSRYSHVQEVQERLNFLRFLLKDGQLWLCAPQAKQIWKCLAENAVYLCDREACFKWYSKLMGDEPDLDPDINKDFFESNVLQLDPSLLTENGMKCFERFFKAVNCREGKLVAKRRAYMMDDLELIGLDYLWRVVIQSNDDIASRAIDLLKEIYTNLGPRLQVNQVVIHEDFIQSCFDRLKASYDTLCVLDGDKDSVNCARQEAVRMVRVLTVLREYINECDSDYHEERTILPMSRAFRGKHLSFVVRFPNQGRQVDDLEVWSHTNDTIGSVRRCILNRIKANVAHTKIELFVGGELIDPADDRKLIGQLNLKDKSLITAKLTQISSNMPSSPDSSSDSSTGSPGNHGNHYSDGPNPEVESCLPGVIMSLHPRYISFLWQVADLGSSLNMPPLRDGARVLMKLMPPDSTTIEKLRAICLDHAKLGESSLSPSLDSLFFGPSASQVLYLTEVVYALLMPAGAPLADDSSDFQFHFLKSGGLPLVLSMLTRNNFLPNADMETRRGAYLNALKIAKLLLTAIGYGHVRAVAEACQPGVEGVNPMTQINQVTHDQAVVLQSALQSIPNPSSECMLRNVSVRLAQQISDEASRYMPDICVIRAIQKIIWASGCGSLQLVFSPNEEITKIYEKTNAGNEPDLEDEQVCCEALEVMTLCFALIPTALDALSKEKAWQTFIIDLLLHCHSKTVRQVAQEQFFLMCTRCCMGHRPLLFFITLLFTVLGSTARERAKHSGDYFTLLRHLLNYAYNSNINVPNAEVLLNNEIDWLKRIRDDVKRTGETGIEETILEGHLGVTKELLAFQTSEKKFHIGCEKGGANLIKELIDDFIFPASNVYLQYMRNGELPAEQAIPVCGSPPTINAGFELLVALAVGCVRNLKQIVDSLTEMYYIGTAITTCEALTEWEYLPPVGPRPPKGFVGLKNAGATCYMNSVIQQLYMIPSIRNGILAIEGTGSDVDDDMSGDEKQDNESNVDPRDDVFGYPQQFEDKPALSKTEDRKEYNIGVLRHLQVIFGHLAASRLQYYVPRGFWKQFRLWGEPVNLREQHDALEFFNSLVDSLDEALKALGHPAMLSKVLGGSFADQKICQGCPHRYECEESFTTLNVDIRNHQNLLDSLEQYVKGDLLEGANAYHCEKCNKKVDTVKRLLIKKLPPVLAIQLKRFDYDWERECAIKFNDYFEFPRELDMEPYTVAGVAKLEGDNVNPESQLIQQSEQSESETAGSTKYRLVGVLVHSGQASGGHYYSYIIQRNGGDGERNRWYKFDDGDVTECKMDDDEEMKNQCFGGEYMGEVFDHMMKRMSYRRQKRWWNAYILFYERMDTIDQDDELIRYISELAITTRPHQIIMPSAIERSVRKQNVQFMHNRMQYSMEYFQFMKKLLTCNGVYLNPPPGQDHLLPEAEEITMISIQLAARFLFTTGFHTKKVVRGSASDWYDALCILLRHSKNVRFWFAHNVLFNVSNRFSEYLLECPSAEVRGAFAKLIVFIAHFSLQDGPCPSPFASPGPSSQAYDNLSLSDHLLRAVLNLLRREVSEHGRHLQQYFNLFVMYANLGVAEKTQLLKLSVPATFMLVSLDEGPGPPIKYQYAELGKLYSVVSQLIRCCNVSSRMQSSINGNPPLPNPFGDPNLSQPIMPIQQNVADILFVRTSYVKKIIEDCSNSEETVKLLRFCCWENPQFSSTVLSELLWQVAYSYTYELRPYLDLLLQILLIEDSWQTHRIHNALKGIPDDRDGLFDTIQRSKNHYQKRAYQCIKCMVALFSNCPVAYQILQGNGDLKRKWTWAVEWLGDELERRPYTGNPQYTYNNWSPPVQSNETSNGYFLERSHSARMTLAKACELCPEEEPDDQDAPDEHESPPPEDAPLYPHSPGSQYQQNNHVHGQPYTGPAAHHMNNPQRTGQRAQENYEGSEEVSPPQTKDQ
Sequence of USP46 (P62068 whole entry): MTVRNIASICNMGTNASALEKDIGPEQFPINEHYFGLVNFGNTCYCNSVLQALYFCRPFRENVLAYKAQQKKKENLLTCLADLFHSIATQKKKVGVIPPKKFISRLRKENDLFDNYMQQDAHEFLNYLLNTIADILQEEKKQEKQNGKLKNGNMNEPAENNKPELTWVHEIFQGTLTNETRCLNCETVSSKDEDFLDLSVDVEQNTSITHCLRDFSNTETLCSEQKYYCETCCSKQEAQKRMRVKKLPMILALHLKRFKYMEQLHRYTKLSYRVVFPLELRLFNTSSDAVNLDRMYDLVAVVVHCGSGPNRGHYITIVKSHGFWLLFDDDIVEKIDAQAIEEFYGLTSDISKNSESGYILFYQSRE

Cc1c(NC(=O)CCl)c(=O)n(-c2ccccc2)n1C
inactive: [1] 0.238 | [2] 0.0574 | [3] -0.882 | [4] -0.0273 | [5] -0.287 | [6] 0.0174 | [7] -0.431 | [8] 0.0124 | [9] 0.00112 | [10] -0.111
